# Measurements reported in PubChem BioAssay.
# The source made the active and inactive calls.
# Tests used:
# [1] = test system: Plasmodium falciparum Sir2 (PF13_0152, Sir2A); experiment: Plasmodium falciparum Sir2A binding compounds – biochemical, small-molecule microarray, 635 nm fluorescence, primary screen (AID 1098); conditions: fluorescence 635 nm, higher = more signal;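 also: score merges spot fluorescence intensity with its signal-to-noise ratio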
# [2] = probe aDKK1 binding to arrayed compounds – biochemical, biotinylated probe, 635/667 nm fluorescence, primary screen (AID 1099); conditions: small-molecule microarray, higher = more signal;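 also: score merges 667nm spot fluorescence with signal to noise across triplicate slides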
# [3] = probe aCHRDL2 binding to arrayed compounds – biochemical, biotinylated probe, 635/667 nm fluorescence, primary screen (AID 1100); conditions: small-molecule microarray, higher = more signal
# [4] = change in splice reporter luminescence, either direction, cell-based, HEK293, spliceosome inhibition project, primary screen (AID 1101); conditions: HEK293 splicing luciferase reporter, 24 h, higher = more signal, called active from +8 up or from −8 down;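 also: HEK293 cells carrying a splicing-competent luciferase reporter gene; test concentration not given here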
# [5] = target: Fibroblast growth factor 10 (Homo sapiens) (UniProt O15520); experiment: compounds binding fibroblast growth factor 10 – biochemical, small-molecule microarray, 635 nm fluorescence, primary screen (AID 1102); conditions: FGF10 binding, fluorescence 635 nm, higher = more signal
# Fibroblast growth factor 10 (Homo sapiens), sequence (O15520 whole entry, looked up): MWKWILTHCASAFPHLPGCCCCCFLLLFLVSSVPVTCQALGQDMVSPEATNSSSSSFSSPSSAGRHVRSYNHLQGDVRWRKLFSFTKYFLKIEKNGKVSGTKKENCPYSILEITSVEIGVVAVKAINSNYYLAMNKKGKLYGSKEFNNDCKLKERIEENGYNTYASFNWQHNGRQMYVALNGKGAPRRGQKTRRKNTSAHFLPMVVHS
# [6] = test system: glycogen synthase kinase-3 (GSK3A per assay name; protocol says GSK3B); experiment: compounds binding glycogen synthase kinase-3 – biochemical, small-molecule microarray, 635 nm fluorescence, GSK3A, primary screen (AID 1103); conditions: fluorescence 635 nm, higher = more signal; also: the record names both GSK3A and GSK3B
# [7] = target: Epidermal growth factor receptor (Homo sapiens) (UniProt P00533); experiment: compounds binding epidermal growth factor receptor – biochemical, small-molecule microarray, 635 nm fluorescence, primary screen (AID 1104); conditions: EGFR binding, higher = more signal;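 also: score merges 667 nm emission intensity with spot signal to noise over triplicate slides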
# Epidermal growth factor receptor (Homo sapiens), sequence (P00533 whole entry, looked up): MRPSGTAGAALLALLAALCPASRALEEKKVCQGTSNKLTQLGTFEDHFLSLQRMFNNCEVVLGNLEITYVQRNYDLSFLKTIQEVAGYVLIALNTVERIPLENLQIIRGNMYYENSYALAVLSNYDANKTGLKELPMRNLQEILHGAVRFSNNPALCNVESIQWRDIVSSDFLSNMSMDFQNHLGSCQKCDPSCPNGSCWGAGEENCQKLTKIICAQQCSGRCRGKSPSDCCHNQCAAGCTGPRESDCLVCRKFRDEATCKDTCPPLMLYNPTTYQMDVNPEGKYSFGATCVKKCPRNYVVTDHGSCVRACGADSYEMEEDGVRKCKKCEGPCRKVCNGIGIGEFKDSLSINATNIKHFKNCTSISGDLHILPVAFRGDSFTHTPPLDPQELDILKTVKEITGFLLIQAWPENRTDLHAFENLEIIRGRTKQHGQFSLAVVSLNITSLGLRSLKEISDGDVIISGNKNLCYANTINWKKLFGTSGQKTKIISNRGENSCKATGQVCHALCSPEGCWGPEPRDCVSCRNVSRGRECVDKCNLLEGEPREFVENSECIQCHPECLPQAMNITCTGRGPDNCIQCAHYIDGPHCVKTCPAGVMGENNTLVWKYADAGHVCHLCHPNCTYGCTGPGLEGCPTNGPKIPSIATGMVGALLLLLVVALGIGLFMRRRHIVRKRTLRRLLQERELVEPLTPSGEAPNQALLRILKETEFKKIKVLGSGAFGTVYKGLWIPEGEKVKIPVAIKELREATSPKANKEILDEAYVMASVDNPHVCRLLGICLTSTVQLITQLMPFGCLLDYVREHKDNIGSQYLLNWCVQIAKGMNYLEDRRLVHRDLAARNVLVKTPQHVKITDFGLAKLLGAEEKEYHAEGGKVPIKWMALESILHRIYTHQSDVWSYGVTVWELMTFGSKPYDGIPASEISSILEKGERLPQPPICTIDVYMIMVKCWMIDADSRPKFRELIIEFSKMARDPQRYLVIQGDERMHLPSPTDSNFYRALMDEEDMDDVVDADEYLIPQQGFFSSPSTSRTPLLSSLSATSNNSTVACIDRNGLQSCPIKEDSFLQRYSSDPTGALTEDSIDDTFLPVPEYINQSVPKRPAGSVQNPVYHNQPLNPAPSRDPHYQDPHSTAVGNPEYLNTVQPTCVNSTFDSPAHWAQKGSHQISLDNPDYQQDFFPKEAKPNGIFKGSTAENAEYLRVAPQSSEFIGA
# [8] = target: Follistatin-related protein 3 (Homo sapiens) (UniProt O95633); experiment: compounds binding follistatin-related protein 3 – biochemical, small-molecule microarray, 635 nm fluorescence, primary screen (AID 1105); conditions: FSTL3 binding, higher = more signal;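 also: score merges emission near 667 nm and signal to noise per printed spot across three slides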
# Follistatin-related protein 3 (Homo sapiens), sequence (O95633 whole entry, looked up): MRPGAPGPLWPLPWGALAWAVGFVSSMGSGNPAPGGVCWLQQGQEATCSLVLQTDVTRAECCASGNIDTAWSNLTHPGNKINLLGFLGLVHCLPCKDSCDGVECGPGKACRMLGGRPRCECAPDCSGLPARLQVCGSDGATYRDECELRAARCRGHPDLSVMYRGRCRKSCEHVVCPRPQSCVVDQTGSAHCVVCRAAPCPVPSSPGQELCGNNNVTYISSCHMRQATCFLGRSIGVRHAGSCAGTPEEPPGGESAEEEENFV
# [9] = target: Dickkopf-related protein 1 (Homo sapiens) (UniProt O94907); experiment: small molecules binding DKK1 protein – biochemical, small-molecule microarray, 635 nm fluorescence scan, primary screen (AID 1106); conditions: higher = more signal;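 also: score merges emission near 667 nm with signal to noise over three replicate slides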
# Dickkopf-related protein 1 (Homo sapiens), sequence (O94907 whole entry, looked up): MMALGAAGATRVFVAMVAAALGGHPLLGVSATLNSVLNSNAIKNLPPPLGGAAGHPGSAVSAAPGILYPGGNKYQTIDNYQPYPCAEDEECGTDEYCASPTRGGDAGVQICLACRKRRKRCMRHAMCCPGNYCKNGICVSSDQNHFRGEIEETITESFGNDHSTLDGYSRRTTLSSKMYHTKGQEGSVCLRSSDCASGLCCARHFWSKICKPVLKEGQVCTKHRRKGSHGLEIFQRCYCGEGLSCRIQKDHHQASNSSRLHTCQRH
# [10] = test system: Inhibin beta A chain (activin A); experiment: small molecules binding activin A – biochemical, small-molecule microarray, 635 nm fluorescence scan, primary screen (AID 1107); conditions: INHBA, higher = more signal;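 also: mouse activin A protein probed at 4.33 µg/mL on printed slides; score merges bound-protein fluorescence near 667 nm with spot signal-to-noise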
# [11] = test system: Human papillomavirus type 1a protein E7 (residues 44-93); experiment: small molecules binding HPV E7 44-93 – biochemical, small-molecule microarray, residues 44-93, 635 nm fluorescence, primary screen (AID 1108); conditions: fluorescence 635 nm, higher = more signal;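 also: E7 fragment applied at 1 µg/mL in TBST for 1 h at 4 C; score combines spot fluorescence with its signal to noise ratio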
# [12] = hepatitis C replication reporter changes, two-sided – Huh7 cells, luciferase reporter, HCV replication inhibitor project, primary screen (AID 1109); conditions: Huh7 HCV replicon luciferase reporter, 48 h; higher = more signal;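 also: huh7 hepatoma cells harbouring a luciferase neomycin HCV replicon reporter; luciferase luminescence as measure of HCV replicon replication; test concentration not given here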
# [13] = target: Left-right determination factor 2 (Homo sapiens) (UniProt O00292); experiment: small molecules binding LEFTY2 protein – biochemical, small-molecule microarray, 635 nm fluorescence scan, primary screen (AID 1110); conditions: higher = more signal
# Left-right determination factor 2 (Homo sapiens), sequence (O00292 whole entry, looked up): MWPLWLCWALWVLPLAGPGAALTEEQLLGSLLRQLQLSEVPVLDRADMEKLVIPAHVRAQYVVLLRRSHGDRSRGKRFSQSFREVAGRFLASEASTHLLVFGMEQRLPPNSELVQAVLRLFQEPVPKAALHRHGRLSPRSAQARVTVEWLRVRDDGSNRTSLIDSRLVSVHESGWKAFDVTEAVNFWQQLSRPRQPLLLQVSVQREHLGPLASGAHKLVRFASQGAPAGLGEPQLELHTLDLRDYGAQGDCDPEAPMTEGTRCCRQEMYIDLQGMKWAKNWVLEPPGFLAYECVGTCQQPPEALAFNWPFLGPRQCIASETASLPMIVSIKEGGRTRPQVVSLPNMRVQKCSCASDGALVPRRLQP
# [14] = target: Calmodulin-1 (Homo sapiens) (UniProt P0DP23); experiment: small molecules binding calmodulin-1 with EGTA – biochemical, small-molecule microarray, Cy5-labelled CALM1, profiling panel (AID 1111); conditions: Cy5-CALM1 binding fluorescence, higher = more signal;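 also: labelled calmodulin applied in Tris saline Tween buffer holding calcium plus EGTA and DTT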
# [15] = target: Calmodulin-1 (Homo sapiens) (UniProt P0DP23); experiment: small molecules binding Ca-loaded calmodulin-1 – biochemical, small-molecule microarray, Cy5-labelled CALM1, plus calcium, artefact control for SMM control-protein annotation, profiling panel (AID 1112); conditions: Cy5-CALM1 binding fluorescence, higher = more signal;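 also: score merges spot fluorescence with signal to noise from triplicate slides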
# [16] = probe aWnt5a binding to arrayed compounds – biochemical, biotinylated probe, 635/667 nm fluorescence, primary screen (AID 1113); conditions: small-molecule microarray, higher = more signal;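 also: score merges 667 nm fluorescence intensity with signal-to-noise per printed feature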
# [17] = probe aShh binding to arrayed compounds – biochemical, biotinylated probe, 635/667 nm fluorescence, primary screen (AID 1114); conditions: small-molecule microarray, higher = more signal;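 also: probe is biotin-labelled aShh protein from a stem cell growth factor screen; measures binding of labelled protein to compounds printed on the slide; score merges feature fluorescence at 667 nm with signal-to-noise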
# [18] = probe aNog binding to arrayed compounds – biochemical, biotinylated probe, 635/667 nm fluorescence, primary screen (AID 1115); conditions: small-molecule microarray, higher = more signal;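 also: probe is biotinylated aNog protein used at 0.15 µg/mL for 1 h at 4 C; z-score combines 667 nm fluorescence of each spot with its signal to noise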
# [19] = target: Torsin-1A-interacting protein 1 (Homo sapiens) (UniProt Q5JTV8); experiment: compound microarray binding of lysate hLAP1 – cell lysate, small-molecule microarray, COS7 lysate, 635/667 nm fluorescence, primary screen (AID 1116); conditions: 635 nm fluorescence, higher = more signal
# Torsin-1A-interacting protein 1 (Homo sapiens), sequence (Q5JTV8 whole entry, looked up): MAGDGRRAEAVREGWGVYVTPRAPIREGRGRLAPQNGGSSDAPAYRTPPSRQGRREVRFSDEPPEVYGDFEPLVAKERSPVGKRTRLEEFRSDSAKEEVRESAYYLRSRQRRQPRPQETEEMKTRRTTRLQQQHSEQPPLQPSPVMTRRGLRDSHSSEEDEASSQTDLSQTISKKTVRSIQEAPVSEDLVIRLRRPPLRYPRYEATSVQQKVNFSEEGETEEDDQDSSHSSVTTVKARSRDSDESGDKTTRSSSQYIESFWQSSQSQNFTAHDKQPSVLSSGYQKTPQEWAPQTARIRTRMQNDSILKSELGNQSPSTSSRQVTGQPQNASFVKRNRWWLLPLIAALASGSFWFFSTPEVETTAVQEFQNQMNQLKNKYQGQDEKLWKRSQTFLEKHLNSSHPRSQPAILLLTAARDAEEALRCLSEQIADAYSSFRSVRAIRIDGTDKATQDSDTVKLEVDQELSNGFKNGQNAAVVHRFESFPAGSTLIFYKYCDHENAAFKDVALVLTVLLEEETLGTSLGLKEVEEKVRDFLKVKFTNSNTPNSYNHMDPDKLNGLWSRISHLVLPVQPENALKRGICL
# [20] = target: Alpha-bungarotoxin (Bungarus multicinctus) (UniProt P60615); experiment: compounds binding labelled alpha-BTX control protein – biochemical, small-molecule microarray, Alexa647 label, 635/667 nm fluorescence, artefact control for SMM control protein annotation, profiling panel (AID 1117); conditions: alpha-BTX-A647 binding fluorescence, higher = more signal
# Alpha-bungarotoxin (Bungarus multicinctus), sequence (P60615 whole entry, looked up): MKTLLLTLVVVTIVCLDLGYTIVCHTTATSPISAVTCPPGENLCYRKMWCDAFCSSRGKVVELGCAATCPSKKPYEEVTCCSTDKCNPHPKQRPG
Structure (SMILES),composite z-score [1],composite z-score [2],composite z-score [3],z-score [4],composite z-score [5],composite z-score [6],composite z-score [7],composite z-score [8],composite z-score [9],composite z-score [10],composite z-score [11],z-score [12],composite z-score [13],composite z-score [14],composite z-score [15],composite z-score [16],composite z-score [17],composite z-score [18],composite z-score [19],composite z-score [20]
C=C(/C(=C/C[C@H](OC(C)=O)c1cccc(OCCO)c1)c1cnc2ccccc2c1)C(C)C,-0.96,-0.104,-0.105,-0.236 (inactive),0.904,0.324,0.705,1.49,0.783,1.98,1.05,-2.31,0.524,-0.309,-0.502,-0.118,-0.264,0.0811,0.235,1.19
CC1=C([C@H](O)CCc2ccccc2)[C@H](CO)[C@@H]2C(=O)N(C)C(=O)[C@@H]2C1,0.843,-0.173,-0.495,0.626 (inactive),0.383,0.271,0.243,0.491,0.446,0.162,0.305,-0.581,0.392,0.489,-0.905,-0.197,-0.262,-0.416,0.185,0.224
CC(C)N1C(=O)C[C@@](C(=O)NCCCN(C)C)(c2ccc([N+](=O)[O-])cc2)[C@H]1c1ccc(CO)cc1,-0.133,-0.253,0.692,0.313 (inactive),-0.532,-0.777,-0.496,-0.309,-0.197,0.698,-0.218,-0.581,-0.438,-0.194,-0.774,-0.113,0.0062,-0.141,0.0945,0.942
COc1ccc([Si](C)(C)[C@@H]2[C@@H](CCn3cc([C@H](O)c4ccccc4)nn3)O[C@]3(C(=O)N(Cc4ccc(N5CCC5=O)cc4)c4ccccc43)[C@H]2C)cc1,0.453,-0.213,-0.0321,-0.619 (inactive),0.137,-0.364,-0.167,-0.0461,0.135,0.632,-0.222,-2.06,-0.309,-0.185,-0.0351,-0.217,-0.191,0.318,0.0139,-0.0352
CC(C)(C)OC(=O)CC[C@]1(C(=O)NCc2ccccc2)N=C(c2ccc(OCCCO)cc2)O[C@H]1c1ccccc1CN=[N+]=[N-],1.45,0.242,0.545,0.22 (inactive),1.22,1.36,0.227,1.37,0.133,0.554,1.41,-2.11,0.735,1.27,-0.232,0.152,0.0483,-0.0768,1.69,0.466
O=c1n(-c2ccccc2)c(=O)n2n1CC(COc1ccccc1)=C([C@H](O)CCc1ccccc1)[C@@H]2CO,-0.0946,-0.342,-0.313,-1.54 (inactive),0.692,-0.0688,0.0867,0.0711,0.291,1.03,0.676,-2.17,0.892,-0.833,-0.556,-0.0269,-0.338,-0.588,0.0355,0.5
